# This excerpt belongs to a sample that is enriched for hits.
# Pf Dd2 inh: qHTS Primary assay for Inhibitors of Plasmodium falciparum Dd2 growth in vitro; P. falciparum Dd2 growth, SYBR Green, 72 h; Potency, µM (series often up to 28.9 µM), without a hit: at the highest dose activity, negative = inhibition, hits mostly inhibitors; 120,000 compounds, 4.3% hits; active means well fitted inhibition curve with a large enough effect;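 further: plate controls were DMSO vehicle for no effect and reference drug for full effect; nearly all actives have a fitted effect of over 65% in size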
#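 Infected erythrocytes (Dd2, 0.3% parasitemia, 2.5% hematocrit final) are added to compound in RPMI-1640/Albumax II medium, grown 72 h at 37C in low oxygen, then lysed with saponin/Triton-X containing SYBR Green and read by fluorescence.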
# * marks the source's active call; other numbers are inactive results; i = inactive; ! = not confirmed by another sample; [ ] = dose if it differs, or a comment. Potency means the concentration at half of the fitted maximal effect.
SMILES,Pf Dd2 inh
O=C(Cn1cccc1-c1nc(-c2ccccc2)no1)Nc1cc(F)cc(F)c1,9.7%
O=C1NC2(CCCN(Cc3ccc(C(F)(F)F)cc3)C2)COc2ccccc21 (stereo not given),11.2µM*!
COC(=O)CNC(c1ccccc1)c1cc(Br)ccc1NC(=O)c1ccc(Cl)cc1 (stereo not given),i
CCCN1C(=O)CC[C@H]2CN(C(=O)c3ccc4sccc4c3)CC[C@H]21,-11.9%
COc1ccc(CCNC(=O)Cn2cccc2-c2nc(-c3ccc(F)cc3)no2)cc1OC,i
CCOc1ccc(-n2c(/C=C/c3cccc(F)c3)nc3cc(OC)c(OC)cc3c2=O)cc1,i
Cc1ccc(CN2CCc3oc(C)c(C(=O)N4CCSCC4)c3C2)cc1,10µM*
CCOc1ccccc1Nc1sc(C(=O)c2ccccc2)c(N)c1C(=O)Nc1ccccc1,i
CCOc1ccc(CNCCCSc2nnnn2C)cc1OC,-13.1%[0.594 µM]
O=C(O)[C@@H]1CN(S(=O)(=O)C2CC2)C[C@H]1c1ccccn1,7.0%
CCN1CCN(CC(O)COc2cccc(CNCCCc3scnc3C)c2)CC1 (stereo not given),i
O=c1[nH]c(C2CCCN(Cc3ccccc3C(F)(F)F)C2)nn1-c1ccccc1 (stereo not given),i
COc1ccc(CN2C=C(C(=O)OCc3noc(-c4ccc(C)cc4)n3)C(C)=NS2(=O)=O)cc1,11.2µM*
CN1C(=O)CS(=O)(=O)C12CCN(C(=O)c1ccncc1)CC2,-0.7%
COCCOC1CCOC2(CCN(C(=O)c3cc(C)nn3C)CC2)C1 (stereo not given),-18.2%
CN1c2cc(C(=O)Nc3cc(F)cc(F)c3)ccc2C(=O)N2CCCCCC21 (stereo not given),4.47µM*
COc1ccc(CCNC(=O)c2cc3cn(C(C)C)cc3s2)cc1OC,8.91µM*
CN(C)c1ccc(CNC(=O)C2CCN(S(=O)(=O)c3ccc4c(c3)oc(=O)n4C)CC2)cc1,15.3%
C=CCNC(=O)N1CCCC1C(=O)Nc1cccc(-n2cccn2)c1 (stereo not given),-4.0%
COc1cccc(C(=O)N2CCC(N3C[C@H](O)C[C@H]3C(=O)N3CCc4ccccc43)CC2)c1,2.51µM*
COCCNC(=O)c1c(C)noc1-c1cc(OC)c(OC)c(OC)c1,-8.8%
NC(=O)C1(C(=O)N2C[C@@H](C(=O)O)[C@H](c3ccc4c(c3)OCO4)C2)CC1,3.8%
O=C(Cc1c[nH]c2ccccc12)NCC(=O)N1CCCCCNC(=O)CC1c1ccccc1 (stereo not given),-16.8%
Cc1ccc(-c2nc(C(=O)N3CCN(c4ccc(C)cc4)CC3)no2)cc1,9.2%
COc1ccc(CNC(=O)CCC(=O)N2CC3CCCN3c3ccccc32)c(OC)c1 (stereo not given),-15.7%
SMILES,Pf Dd2 inh
Cc1cccc(Cn2nnc3c(=O)[nH]c(C4CCCN(C(=O)c5ccc(C(C)(C)C)cc5)C4)nc32)c1 (stereo not given),1µM*
COc1ccc(-c2noc(-c3nc(C(C)C)no3)n2)cc1,9.4%
O=C(CO)N1CCCC(N2CCN(c3cccc(C(F)(F)F)c3)CC2)C1 (stereo not given),-1.2%
CC(C)NC(=O)c1ccc(Cn2ccn3nc4c(c3c2=O)CCCC4)cc1,-4.0%
COCC(=O)N1CCN(C(=O)Nc2ccccc2)C[C@H]1C(=O)N[C@H](Cc1c[nH]c2ccccc12)C(N)=O,-24.5%
CC(C)(C)c1oc(C(N)=O)cc1CN1CCCC(CO)(CC2CC2)C1 (stereo not given),-20.8%
O=C(CC1CCCN(c2cnn(CC3CC3)c(=O)c2)C1)NCCc1c[nH]c2ccccc12 (stereo not given),-16.4%
COC(=O)c1ccccc1C(=O)N1CCCC(CCC(=O)Nc2ccc(F)cc2C)C1 (stereo not given),i
O=C(c1ccccn1)N1CCC(N2C(=O)C(OCC3CC3)C23CCOCC3)CC1 (stereo not given),-1.1%
CCOC(=O)C1=C(CN2CCN(c3ccc(OC)cc3)CC2)NC(=O)NC1c1ccc(Cl)cc1 (stereo not given),-16.5%
C=Cc1ccc(Cn2c(C)c(CNCc3ccccc3C)c(C(=O)O)c2C)cc1,2.4%
c1ccc(Oc2ccccc2-c2cc3c(cn2)CN(Cc2ccncc2)CCN3)cc1,8.91µM*
CC1=C[C@@H](CNC(=O)c2cnccn2)[C@H](C(C)C)C[C@H]1Cc1nc2ccc(C)cc2[nH]1,-6.4%[44.1 µM]
O=C1CC(c2ccccc2)N(C(=O)C2CC2)CCCN(C(=O)c2ccco2)CCN1 (stereo not given),13.6%
CCCCN(CC)CCCNC(=O)c1cn(CC(C)C)c(=O)c2c1c1ccccc1n2C,7.08µM*
Cc1ccc2cc3cc(C(=O)N(C)c4ccccc4C)oc3nc2c1,11.2µM*
CC1(COc2ccc3[nH]ccc3c2)COc2ccc(C(=O)Nc3cccnc3)cc2N1 (stereo not given),i
CN(C)C(=O)c1ccc(OC2CCN(C(=O)c3ccccc3)CC2)nc1,25.0%
COc1cccc(O)c1C(=O)NC1CC(c2nnc(Cn3cccn3)n2C)C1 (stereo not given),-9.1%
O=C(c1ccco1)N1CCC(c2n[nH]c(=O)n2Cc2ccc(F)cc2)CC1,-19.4%
COC(=O)c1ccc(NC(=O)CSc2cn(CC(=O)N3CCCCC3)c3ccccc23)cc1,-8.6%
CCc1ccc(C2C(C(=O)Nc3ccccc3OC)=C(C)Nc3nc(SCc4ccccc4)nn32)cc1 (stereo not given),-9.0%
Cc1ccc(-n2nc(C(=O)N3CCN(c4ccccc4F)CC3)c3c4ccccc4n(C)c3c2=O)cc1,28.5%
O=C(Nc1ccc(-c2nnc3n2CCCC3)cc1)c1ccncc1,i
Cc1nn(-c2ccc(F)cc2)c(Oc2ccc(F)cc2F)c1CCC(=O)N(C)C(C)C,-10.8%
SMILES,Pf Dd2 inh
CCc1noc(-c2cccn3c(CNC(=O)COc4cccc(C)c4)nnc23)n1,-17.2%
CC(=O)N1CCc2nn(CC(=O)Nc3ccccc3C)c(=O)cc2C1,-16.1%
COc1ccc(C(=O)N2CCN(C(=O)c3cccs3)C[C@@H]2C(=O)N[C@H]2CCCNC2=O)cc1,33.0%
COc1cccc(C(=O)N2CCC(N3C[C@H](O)C[C@H]3C(=O)NC3CC3)CC2)c1,-16.5%
COc1cc2c(=O)c(S(=O)(=O)c3ccc(F)cc3)cn(Cc3ccccc3C)c2cc1OC,11.2µM*
COC(=O)CNC(=O)c1nc(-c2ccc(F)cc2)c2ccccn12,-11.6%[44.1 µM]
Cc1nn(-c2ccccc2[N+](=O)[O-])c(C)c1[C@@H]1C=C[C@@H](NCc2ccco2)C1,11.2µM*
CC(C)(C)CC(=O)N1CCN(c2nc(-c3ccccc3)nc3c2CCC3)CC1,-9.6%
CCc1cc(=O)n(CC(=O)N2CCN(c3ccccc3OC)CC2)c(-c2ccccc2)n1,-21.7%
CC(=O)N1CC2(CCCN2Cc2ccccn2)Cc2ccccc21 (stereo not given),-15.9%
Cc1oc2c(c1C(=O)N1CCOCC1)CN(Cc1cccnc1)CC2,-6.5%
CN(Cc1cc2cc(F)ccc2[nH]1)C(=O)C1CCC(=O)N(C2CCCC2)C1 (stereo not given),i
CCOC(=O)c1c(C)oc2nc(C)nc(N3CCN(c4cc(Cl)ccc4C)CC3)c12,8.91µM*
FC(F)(F)CN1C2CCC1CN(c1ncc(C(F)(F)F)cn1)C2,30.8%

# Compound activity from PubChem BioAssay.
